# Measurements published in PubChem BioAssay (Tox21).
# “And” between values parts separate entries of the source, which are not always exact repeats. Equal values may be shown once. Inconclusive results are not listed. The source made the active and inactive calls. Calls come from the whole dose curve; as a rule, active = well fitted inhibition curve with a large enough effect in the signal ratio in the repeat runs (not every such curve was filed as active); inconclusive = weak or mixed curves; inactive = flat fitted curve, though single readings scatter; the % refers to the signal ratio. Starred links: 1 amine or outer side, 2 acyl side, 3 side chain; linkers in the order of their positions; H or OH if unused. Positions of bridges follow the written chain, without caps; N, C: chain ends. Non-standard residues stand in square brackets, D forms with d. Residues, ends and D or L forms follow the SMILES beside them. Chains are numbered I, II in the order given. Actinocin(9to1) = Cc1c2oc3c(C)ccc(C(=O)[*:1])c3nc-2c(C(=O)[*:2])c(N)c1=O; NMeV = CN[C@H](C(=O)O)C(C)C; Sar = CNCC(=O)O
# Target: Progesterone receptor (Homo sapiens) (UniProt P06401)
# Test: qHTS assay to identify small molecule antagonists of the progesterone receptor (PR) signaling pathway (AID 1346795)
# Settings: PR-UAS-bla HEK293T, beta-lactamase FRET ratio, 16 h; series mostly up to 92.4 µM; activity change, negative = inhibition: at the top concentration
# Description: National Center for Advancing Translational Sciences [NCATS]
# NIH Chemical Genomics Center [NCGC]
# U.S. Environmental Protection Agency [EPA]
# National Institutes of Environmental Health Sciences [NIEHS]
# National Toxicology Program [NTP]
# U.S. Food and Drug Administration [FDA]
# Progesterone receptor (PR), a nuclear hormone receptor, plays an important role in development, metabolic homeostasis and reproduction. […] Endocrine disrupting chemicals (EDCs) and their interactions with steroid hormone receptors like PR causes disruption of normal endocrine function. To identify the compounds that inhibit PR signaling, a PR-UAS-bla GripTite cell line i.e. PR-UAS-bla HEK293T (Invitrogen, Carlsbad, CA, USA) containing a beta-lactamase reporter gene under the control of an Upstream Activator Sequence (UAS) was used to screen Tox21 10K compound library.
# Tox21 Assay Protocol Summary:
# PR-UAS-bla HEK293T cells were dispensed at 3,000 cells/4 uL of assay medium containing 2% charcoal stripped FBS per well into black wall/clear-bottom 1536-well plates using a Multidrop Combi (ThermoFisher Scientific, Waltham, MA) dispenser. After the assay plates were incubated at a 37C and 5% CO2 for 6 hr, 23 nL of compounds dissolved in DMSO, positive controls or DMSO only was transferred to the assay plate by a Pintool station (Kalypsys, San Diego, CA), followed by addition of 1 uL (1nM as final concentration) of Promegestone (R5020) in assay medium using a BioRAPTR FRD (Flying Reagent Dispenser, Aurora Discovery, San Diego, CA). The plates were incubated at 37C and 5% CO2 for 16 hr. Then 1 uL of LiveBLAzer B/G FRET substrate was added using a FRD. After the plates were incubated at room temperature for 2 hours, fluorescence intensity was measured by an Envision plate reader (PerkinElmer, Shelton, CT).
# % is set by controls: 0 for no effect and ±100 for the full control effect; potency is the fitted concentration of half-maximal effect.
# Chain of Progesterone receptor (Homo sapiens) (P06401 whole entry, looked up): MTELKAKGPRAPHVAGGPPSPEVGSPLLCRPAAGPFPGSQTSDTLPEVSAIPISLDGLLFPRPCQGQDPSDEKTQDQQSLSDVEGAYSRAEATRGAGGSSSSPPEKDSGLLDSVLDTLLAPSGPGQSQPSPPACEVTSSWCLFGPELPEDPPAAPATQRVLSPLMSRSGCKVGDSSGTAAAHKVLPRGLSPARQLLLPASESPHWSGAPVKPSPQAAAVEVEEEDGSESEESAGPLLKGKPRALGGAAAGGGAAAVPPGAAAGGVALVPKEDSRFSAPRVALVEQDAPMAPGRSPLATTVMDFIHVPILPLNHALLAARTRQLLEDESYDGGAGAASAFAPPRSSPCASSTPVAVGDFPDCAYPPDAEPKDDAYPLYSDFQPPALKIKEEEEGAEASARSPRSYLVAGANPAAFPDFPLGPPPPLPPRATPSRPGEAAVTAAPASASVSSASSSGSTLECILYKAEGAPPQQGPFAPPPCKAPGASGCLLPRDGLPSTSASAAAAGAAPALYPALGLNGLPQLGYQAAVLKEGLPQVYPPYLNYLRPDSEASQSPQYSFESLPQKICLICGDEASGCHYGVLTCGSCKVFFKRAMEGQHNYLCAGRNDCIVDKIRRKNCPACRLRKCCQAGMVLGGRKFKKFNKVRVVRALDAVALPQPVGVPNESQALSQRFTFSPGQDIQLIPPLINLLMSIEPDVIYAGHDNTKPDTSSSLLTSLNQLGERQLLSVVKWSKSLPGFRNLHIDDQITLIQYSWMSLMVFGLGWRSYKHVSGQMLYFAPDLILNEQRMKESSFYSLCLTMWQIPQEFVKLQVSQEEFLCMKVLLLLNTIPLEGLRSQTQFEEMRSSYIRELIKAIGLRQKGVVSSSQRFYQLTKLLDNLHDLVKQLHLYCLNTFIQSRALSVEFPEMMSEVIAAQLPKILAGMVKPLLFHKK
Compound,Potency,"activity change, negative = inhibition"
COC(=O)[C@H]1[C@H]2C[C@@H]3c4[nH]c5cc(OC)ccc5c4CCN3C[C@H]2C[C@@H](OC(=O)c2cc(OC)c(OC)c(OC)c2)[C@@H]1OC,inactive,
CCCN[C@H]1CCc2nc(N)sc2C1,inactive,
O=C(Oc1ccccc1)c1ccccc1O,inactive,
C[N+]1([O-])CCOCC1,,0.945% (inactive)
N[C@@H]1CONC1=O,,3.47% [at 42.5 µM] (inactive)
Oc1c(Cl)cc(Cl)c(Cl)c1Cc1c(O)c(Cl)cc(Cl)c1Cl,48.6 µM (active),
NNCCc1ccccc1,,-0.147% [at 42.5 µM] (inactive)
CCN1CCCC1CNC(=O)c1cc(S(=O)(=O)CC)c(N)cc1OC (stereo not given),,0.363% [at 42.5 µM] (inactive)
CCCNC(C)C(=O)Nc1ccccc1C (stereo not given),,9.2% [at 42.5 µM] (inactive)
Cc1cccc([N+](=O)[O-])c1C(=O)O,,11% (inactive)
CCn1c2ccccc2c2cc(N)ccc21,34.4 µM (active),
O=C1Nc2ccccc2C1(c1ccc(O)cc1)c1ccc(O)cc1,54.5 µM (active),
Nc1ccc(O)cc1,,9.16% [at 42.5 µM] (inactive)
O=C(O)c1cn(-c2ccc(F)cc2)c2cc(N3CCNCC3)c(F)cc2c1=O,,13.8% [at 18.9 µM] (inactive)
COC(=O)c1cccc(C(=O)OC)c1,inactive,
OCCN1CCNCC1,inactive,
OCC(CO)N[C@H]1C[C@](O)(CO)[C@@H](O)[C@H](O)[C@H]1O,,5.59% [at 42.5 µM] (inactive)
CCCCC/C=C/CC1CC(=O)OC1=O (stereo not given),,3.43% (inactive)
CNC1(C)C2CCC(C2)C1(C)C (stereo not given),,6.04% [at 42.5 µM] (inactive)
COc1nc(C)nc(Cl)c1NC1=NCCN1,,6.48% [at 42.5 µM] (inactive)

Compound,Potency,"activity change, negative = inhibition"
C=C(C)C1CC=C(C)C(OC(C)=O)C1 (stereo not given),inactive,
O=C(O)CP(=O)(O)O,,-1.12% [at 42.5 µM] (inactive)
Nc1cc(S(=O)(=O)O)cc2cc(S(=O)(=O)O)cc(O)c12,,-4.81% (inactive)
Cc1cc(C(C)(C)C)c(O)c(C(C)(C)C)c1,inactive,
Nc1cc(Cl)c(-c2cc(Cl)c(N)cc2Cl)cc1Cl,2.73 µM (active),
O=S(=O)(O)c1ccc2nc(-c3ccccc3)[nH]c2c1,inactive,
Oc1c(Cl)cc(Cl)cc1Sc1cc(Cl)cc(Cl)c1O,21.7 µM (active) and 49.3 µM (active),
O=Nc1ccc(Nc2ccccc2)cc1,54.5 µM (active),
O=C(OCc1ccccc1)c1ccc(O)cc1,34.4 µM (active) and 26.6 µM (active),
CC1=C(C=O)C(C)(C)CC=C1,,5.62% (inactive)
CO[Si](OC)(OC)c1ccccc1,,0.446% (inactive)
CC(C)(C)NCC(O)c1cc(O)cc(O)c1 (stereo not given),,10.5% [at 42.5 µM] (inactive)
"Cc1c2oc3c(C)ccc(C(=O)N[C@@H]4C(=O)N[C@H](C(C)C)C(=O)N5CCC[C@H]5C(=O)N(C)CC(=O)N(C)[C@@H](C(C)C)C(=O)O[C@@H]4C)c3nc-2c(C(=O)N[C@@H]2C(=O)N[C@H](C(C)C)C(=O)N3CCC[C@H]3C(=O)N(C)CC(=O)N(C)[C@@H](C(C)C)C(=O)O[C@@H]2C)c(N)c1=O (I: T[dV]P[Sar][NMeV] / II: T[dV]P[Sar][NMeV]; ester I:1-I:C, II:1-II:C; linker I:N-II:N via Actinocin(9to1))",26.6 nM (active) and 33.5 nM (active),
CC(=O)OCCOCCOCCOC(C)=O,,8.69% (inactive)
CC(=O)O[C@]1(C(C)=O)CC[C@H]2[C@@H]3C[C@H](C)C4=CC(=O)CC[C@]4(C)[C@H]3CC[C@@]21C,,-20% [at 42.5 µM] (inactive)
Cc1c(O)cccc1C(=O)N[C@@H](CSc1ccccc1)[C@H](O)CN1C[C@H]2CCCC[C@H]2C[C@H]1C(=O)NC(C)(C)C,13.3 µM (active) and 21.1 µM (active),
CCCC(=O)c1ccccc1,,-5.91% (inactive)
Cc1cccc(O)c1C,inactive,
CCC(=O)/C=C/C1C(C)=CCCC1(C)C (stereo not given),inactive,
CC(=O)CC(C)=O,,8.38% (inactive)
